In all, about 220,000 compounds went through this assay and about 1,600 (0.73%) were called active.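 The calls were made as follows: active = inhibition above about 70% (limit read from the data); inactive = the rest.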 The list comes from a sample in which actives are over-represented; it also holds similar structures and randomly drawn compounds.

14-3-3 protein zeta/delta (Bos taurus), sequence (P63103 whole entry, looked up): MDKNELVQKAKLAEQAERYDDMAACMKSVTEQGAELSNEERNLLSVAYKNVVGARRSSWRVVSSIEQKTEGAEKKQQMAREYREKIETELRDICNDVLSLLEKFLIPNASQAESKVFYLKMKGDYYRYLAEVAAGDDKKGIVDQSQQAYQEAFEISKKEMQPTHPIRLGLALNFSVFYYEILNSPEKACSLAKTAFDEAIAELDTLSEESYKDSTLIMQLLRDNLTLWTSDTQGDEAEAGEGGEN

This assay concerns the target 14-3-3 protein zeta/delta (Bos taurus) (UniProt P63103). Nature of the assay: inhibitors of 14-3-3 zeta/Bad binding, primary screen, biochemical, TR-FRET, bovine 14-3-3 zeta (AID 781).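 Also: 0% = full 14-3-3 plus peptide FRET controls and 100% = background without 14-3-3.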 The note with it: TR-FRET 14-3-3zeta/Dy647-pBad peptide displacement, 1 h; at 21.7 µM; active compounds read high. For orientation: In TR-FRET formats the signal depends on donor and acceptor labels being close together.
As for `CC(C)OCCCNc1ncnc2c1[nH]c1ccc(F)cc12`, the inhibition – broadly, the change of the read-out against control, counted positive when it falls – is -11% (inactive).
With `CC(=O)NNC1=Nc2ccccc2N(C)C(C)C1` (stereo not given), the inhibition was -5.76% (inactive).
Under `O=c1c(-c2ccccc2)coc2cc(O)ccc12` stands 4.45% (inactive).
Under `COc1cc(OC)c(OC)cc1/C=N/Nc1ncnc2c1[nH]c1ccc(C)cc12` stands 94.3% (active); under `O=C(CN1C(=O)NC2(CCCCCC2)C1=O)NC1CC1`, 8.5% (inactive).
As for `O=C(COC(=O)Cn1cnc2ccccc2c1=O)NCC12CC3CC(CC(C3)C1)C2`, the inhibition was 1.53% (inactive).
Under `CC(O)CN(Cc1ccc(Cl)cc1)CC(C)O` (stereo not given) stands 85.5% (active); under `OC(c1ccccc1)C(CN1CCOCC1)c1ccccc1` (stereo not given), 6.57% (inactive).
Take `CC(=O)Nc1ccc(S(=O)(=O)NC2(C(F)(F)F)C(=O)NC(C)=C2C#N)cc1` (stereo not given): the inhibition is -3.08% (inactive).
The value for `O=C(Nc1ccc(Cl)cn1)c1ccc2c(c1)OCCO2` was 7.42% (inactive); that for `Oc1ccc2ccccc2c1C=Nc1ccccc1` was 4.91% (inactive); that for `Cc1ccc(S(=O)(=O)N(C)C)cc1NC(=O)c1n[nH]c(=O)c2ccccc12` was 1.22% (inactive).
With `CN1CCN(Cc2c(O)ccc3c2oc(=O)c2ccccc23)CC1`, the inhibition is 0.82% (inactive).
Under `O=[N+]([O-])c1cc(Cl)cc(/C=N/NC(=S)Nc2cc(S(=O)(=O)N3CCOCC3)ccc2Cl)c1O` stands 50.2% (inactive); under `CCCc1nc(-c2cc3cc(C)ccc3[nH]c2=O)no1`, -0.29% (inactive).
Under `COCCCNCC(=O)Nc1sc(C)c(C)c1C(=O)OC` stands 78.7% (active).
On to `CC1(C)OC(=O)C(=CNC(CO)C(=O)O)C(=O)O1` (stereo not given), for which the inhibition is 12.2% (inactive).
On to `Cc1cc([N+](=O)[O-])nn1CCCC(=O)Nc1cccnc1Cl`, for which the inhibition is -8.44% (inactive).
The value for `S=C(NCCc1ccccc1)Nc1ccccc1` was -1.72% (inactive); that for `O=C(Nc1cccnc1)c1cc2cc(Br)ccc2oc1=O` was 82.5% (active).
Consider `Cc1csc(NC(=O)CN2CCCCCC2)n1`, for which the inhibition is 79.5% (active).
`CCCN(CCC)S(=O)(=O)c1ccc(C(=O)N2CC3CCC(CC3)C2)cc1`: the inhibition is -3.48% (inactive).
Take `C/C(N)=C(/C#N)C(=O)COC(=O)c1cc(-c2ccccc2)nc2ccc(Br)cc12`: the inhibition was -9.11% (inactive).
Under `CCCCOc1ccc(CON(C(C)=O)C(C)=O)cc1Cl` stands 3% (inactive); under `Cn1c(COc2ccc(Cl)cc2)nc2ccccc2c1=O`, 89.6% (active); under `CS(=O)(=O)c1ccc2nc(NC(=O)CN3CCCCCC3)sc2c1`, 66.8% (inactive).
`O=C(CN1CCN(C2CCCCC2)CC1)Nc1ccccc1N1CCCCC1`: the inhibition was 72.6% (active).
`COc1ccc(-n2nnc3c(=O)n(CC(=O)OCc4ccccc4)cnc32)cc1`: the inhibition was 7.97% (inactive).
Take `CN1c2ccccc2-c2nc3ccccc3n2C1c1ccco1` (stereo not given): the inhibition is -9.91% (inactive).
For the molecule `Cc1ccc(NC(=O)c2nc[nH]c2C(=O)N[C@@H](CCCCNC(=O)OC(C)(C)C)C(=O)OC(C)(C)C)cc1`, the inhibition was -8.93% (inactive).
The value for `COc1cccc(NC(=O)c2ccc3c(SCC(=O)O)c4c(nc3c2)CCCC4)c1` was -11.6% (inactive); that for `Cc1ccc2[nH]c3c(=O)n(Cc4ccccn4)cnc3c2c1` was -4.28% (inactive).
As to `C=CCn1c(N)c(C(=O)OCC(C)C)c2nc3ccccc3nc21`, the inhibition is 79.3% [fluorescence artefact?] (active).
As for `CCOC(=O)C1CCN(C(=O)/C=C/c2cc(OC)c(OC)c(OC)c2)CC1`, the inhibition is -11.5% (inactive).
The value for `Cc1nn(C)cc1N1C(=O)c2cccc3c(N)ccc(c23)C1=O` was -2.5% (inactive); that for `Cc1ccc(OCC(=O)Nc2ccccc2Sc2ccc(Cl)cc2)c([N+](=O)[O-])n1` was 71.7% [fluorescence artefact?] (active); that for `Cc1cccc(C(=O)Nc2ccc(C(=O)/C=C/c3cccs3)cc2)c1` was 14.9% (inactive).
Under `CCc1ccc(S(=O)(=O)NCC(O)COc2ccc(OC)cc2)cc1` (stereo not given) stands -1.31% (inactive).
For `CCc1cc2c(NC3CCCC3)ncnc2s1`, the inhibition is 12.9% (inactive).
The value for `S=C(Nc1ccc2c(c1)OCO2)N1CCCC1` was -2.2% (inactive); that for `COc1ccccc1N1CCN(Cc2ccc(OC)c3ccccc23)CC1` was 37.2% (inactive); that for `O=C(N/N=C/c1ccco1)c1csc2c1CCCC2` was -2.18% (inactive).
Under `NC(N)=N/N=C/c1ccc(OCc2ccc(Cl)cc2Cl)cc1` stands 98.2% [fluorescence artefact?] (active); under `Cc1nc2nc(SCC(=O)c3ccccc3)[nH]c2cc1Br`, -3% (inactive).
`O=C(Nc1ccccc1Cl)c1ccccc1S(=O)(=O)c1ccccc1[N+](=O)[O-]`: the inhibition was 5.14% (inactive).
As for `CCOC(=O)N1CCN(C(=O)Cn2cnc3ccccc3c2=O)CC1`, the inhibition is -7.01% (inactive).
Under `CN(C)CCCNC(=S)NCc1ccc(Cl)cc1` stands -10.2% (inactive); under `Fc1ccccc1COc1ccccc1CNCc1ccncc1`, 75.9% (active).
Under `CN(C)CCN=c1cc(-c2ccccc2)oc2ccc(Cl)cc12` stands -12% (inactive); under `O=c1cc(CO)oc(C(Nc2cccc(C(F)(F)F)c2)c2ccccn2)c1O` (stereo not given), 2.47% (inactive).
Under `NC1=NC(=O)S/C1=C\c1ccc(O)cc1` stands -5.85% (inactive).
`CC1CCC2(CC1)NC(=O)N(Cc1nnc(-c3cccs3)o1)C2=O` (stereo not given): the inhibition is 21.6% (inactive).
Regarding `COc1ccc(C(c2nnnn2Cc2cccs2)N2CCN(c3ccccc3)CC2)cc1OC` (stereo not given), the inhibition was -7.19% (inactive).
Under `CC(C)c1cc(C(=O)O)n[nH]1` stands 65.1% (inactive); under `COc1cccc(CN(C)CC(=O)Nc2sc3c(c2C#N)CCC3)c1`, -5.48% (inactive).
Take `CCC(Oc1ccccc1)C(=O)NCc1cccnc1` (stereo not given): the inhibition is -2.17% (inactive).
On to `CC(C)C(=O)NCc1cc(-c2ccc(Cl)cc2)no1`, for which the inhibition is 9.14% (inactive).
As to `NC(N)=N/N=C/c1ccc(Cl)c([N+](=O)[O-])c1`, the inhibition was 22.1% (inactive).
The value for `Cc1ccc(OCC(=O)Nc2ccc(-c3nc4ncccc4o3)cc2)cc1` was 78.8% (active).
On to `COCn1c(COc2ccccc2)nc2ccccc21`, for which the inhibition is 0.06% (inactive).
Turning to `Cc1nnc(SCCCCSc2nnc(C)c(=O)[nH]2)[nH]c1=O`, the inhibition was -6.9% (inactive).
Under `CCN(CC)CC(=O)Nc1sc2c(c1C(=O)c1ccccc1C)CCC2` stands -10.9% (inactive); under `S=c1[nH]nc(-c2cc(-c3ccccc3)n[nH]2)n1/N=C/c1c2ccccc2cc2ccccc12`, 77.8% (active).
In the case of `CNC(=S)NNC(=O)c1ccc(N(C)C)cc1`, the inhibition was -0.72% (inactive).
Consider `Nc1nc(SCC(=O)N2CCN(S(=O)(=O)c3ccc(Cl)cc3)CC2)n[nH]1`, for which the inhibition is -16.8% (inactive).

These data come from PubChem BioAssay AID781 (Emory University Molecular Libraries Screening Center, 2007).
